Here are results for eight molecules from PubChem BioAssay (NCI).

The structures appear in SMILES notation. This is part of a sample that, as a whole, favours compounds with a hit. Of some 83,000 tested, about 20% had one in any assay.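 The test compound was applied at a single concentration to cells in 96-well plates for 48 hours, and percent growth was recorded.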 Values without a mark were called inactive. Active and inactive are the calls of the source. Rule for the calls: active = growth percent below 10; inactive = the rest.

Test systems include NCI-H23 lung; NCI-H226 lung; NCI-H322M lung; NCI-H460 lung; A549/ATCC NSCLC; 786-0 renal; COLO 205 colon; DU-145 prostate; K-562 leukemia; MALME-3M melanoma; MDA-MB-231 breast; RXF 393 renal; SF-268 CNS; SF-295 CNS; SF-539 CNS; UACC-257 melanoma; M14 melanoma.
What all share (test): NCI-60 one-dose screen, 48 h (100 = growth as untreated, 0 = no growth, -100 = all killed)
Conditions in all cases: 10 µM unless noted

For the molecule `O=C(Nc1ccc(-n2cc(-c3ccncc3)c(-c3ccc(Cl)c(O)c3)n2)cc1)Nc1ccc(Cl)c(C(F)(F)F)c1`, the growth in the test with NCI-H23 lung was 3.39% (active); in the test on NCI-H226 lung, 68.2%; in the test with NCI-H322M lung it was 12%; in the test with NCI-H460 lung it was -29.3% (active); with A549/ATCC NSCLC, 6.06% (active); with 786-0 renal it was -44.8% (active). In addition, the growth in the test on COLO 205 colon was -66.5% (active); in the test on DU-145 prostate it was 23.2%; in the test with K-562 leukemia, 8.1% (active); in the test on MALME-3M melanoma it was -13.6% (active); in the test with MDA-MB-231 breast it was -24.8% (active); with RXF 393 renal it was -47.8% (active). Moreover, the growth in the test with SF-268 CNS is 23.3%; in the test with SF-295 CNS it was -44.5% (active); in the test with SF-539 CNS it was 2.77% (active); in the test on UACC-257 melanoma, -9.1% (active); with M14 melanoma it was -58.6% (active).
As for `CC(C)(C)c1ccc(OCCOC(=O)CBr)cc1`, the growth was 98.7% in the test with NCI-H23 lung; 102% in the test with NCI-H226 lung; 120% in the test with NCI-H322M lung; 102% in the test on NCI-H460 lung; 105% in the test with A549/ATCC NSCLC; 103% in the test with 786-0 renal. The growth in the test with COLO 205 colon was 89.1%; in the test on DU-145 prostate it was 109%; in the test with K-562 leukemia it was 82.8%; in the test on MALME-3M melanoma it was 107%; in the test on MDA-MB-231 breast it was 88%; in the test on RXF 393 renal it was 78.5%. Besides, the growth is 96.3% in the test on SF-268 CNS; 116% in the test with SF-295 CNS; 100% in the test on SF-539 CNS; 106% in the test on UACC-257 melanoma; 95.8% in the test with M14 melanoma.
In the case of `CCCCCCC(=O)C(C)C`, the growth with NCI-H23 lung is 107%; with NCI-H226 lung it was 92.3%; in the test with NCI-H322M lung, 96.5%; in the test with NCI-H460 lung it was 113%; in the test on A549/ATCC NSCLC it was 97.5%; in the test on 786-0 renal, 94.5%. The growth is 112% with COLO 205 colon; 106% with DU-145 prostate; 94.9% with K-562 leukemia; 89.2% in the test with MALME-3M melanoma; 111% with MDA-MB-231 breast; 101% with RXF 393 renal. Moreover, the growth with SF-268 CNS is 105%; with SF-295 CNS it was 101%; with SF-539 CNS, 104%; with UACC-257 melanoma, 92.8%; in the test with M14 melanoma, 97.2%.
On to `O=c1c2c(c3ccccc3n1-c1ccccc1)NC(=S)NC2c1ccccc1` (centres undefined), for which the growth in the test on NCI-H23 lung is 98.5%; in the test on NCI-H226 lung, 92.1%; with NCI-H322M lung, 130%; with NCI-H460 lung it was 104%; in the test on A549/ATCC NSCLC, 103%; with 786-0 renal, 97.3%. Besides, the growth was 113% with COLO 205 colon; 115% with DU-145 prostate; 101% in the test on K-562 leukemia; 112% with MALME-3M melanoma; 84.7% in the test on MDA-MB-231 breast; 117% with RXF 393 renal. Moreover, the growth is 104% in the test with SF-268 CNS; 121% in the test on SF-295 CNS; 94.8% in the test on SF-539 CNS; 108% in the test on UACC-257 melanoma; 98.8% in the test with M14 melanoma.
On to `COC(=O)C(Cc1cnc[nH]1)N1CC(=O)N2[C@@H](c3ccccc3)SC[C@H]2C1=O` (some centres undefined), for which the growth with NCI-H23 lung is 100%; in the test on NCI-H226 lung, 143%; in the test with NCI-H322M lung it was 112%; in the test with NCI-H460 lung, 109%; in the test with A549/ATCC NSCLC it was 96.4%; in the test on 786-0 renal, 107%. For the same molecule, the growth in the test on COLO 205 colon was 124%; in the test with DU-145 prostate it was 117%; in the test on K-562 leukemia it was 106%; with MALME-3M melanoma, 108%; in the test on MDA-MB-231 breast it was 116%; in the test with RXF 393 renal, 193%. In addition, the growth in the test on SF-268 CNS was 104%; in the test on SF-295 CNS, 93.5%; with SF-539 CNS it was 105%; with UACC-257 melanoma, 96.7%; with M14 melanoma it was 101%.
For `CC(Br)c1nc2ccccc2cc1C(N)=O` (centres undefined), the growth with NCI-H23 lung was 107%; with NCI-H226 lung it was 106%; with NCI-H322M lung, 99.9%; in the test with NCI-H460 lung it was 102%; in the test with A549/ATCC NSCLC, 97%; in the test with 786-0 renal it was 103%. For the same molecule, the growth in the test with COLO 205 colon was 110%; in the test with DU-145 prostate, 102%; with K-562 leukemia, 90.9%; in the test on MALME-3M melanoma, 101%; in the test with MDA-MB-231 breast it was 118%; with RXF 393 renal, 109%. The growth in the test with SF-268 CNS was 104%; in the test on SF-539 CNS, 103%; with UACC-257 melanoma, 119%; in the test on M14 melanoma, 109%.
For `CCCCCCCCCCCCOC(=O)/C=C\C(=O)NC(N)=O`, the growth in the test on NCI-H23 lung was 110%; in the test on NCI-H226 lung, 96.8%; in the test on NCI-H322M lung, 111%; with NCI-H460 lung it was 93.2%; with A549/ATCC NSCLC, 81.6%; with 786-0 renal, 89.9%. Moreover, the growth was 111% in the test on COLO 205 colon; 95.4% in the test with DU-145 prostate; 44.2% in the test on K-562 leukemia; 102% with MALME-3M melanoma; 93.5% with MDA-MB-231 breast; 69.3% in the test with RXF 393 renal. Further, the growth in the test with SF-268 CNS was 107%; in the test with SF-295 CNS it was 102%; with SF-539 CNS it was 95.5%; with UACC-257 melanoma it was 85.2%; in the test with M14 melanoma it was 93.6%.
Regarding `CCCCCCC(C(=O)OCC)(C(=O)OCC)C1CCCCCC1`, the growth in the test on NCI-H23 lung was 107%; in the test with NCI-H226 lung, 99.6%; in the test on NCI-H322M lung, 96.6%; with NCI-H460 lung, 106%; in the test with A549/ATCC NSCLC, 96%; with 786-0 renal, 115%. The growth is 102% in the test on COLO 205 colon; 120% in the test on DU-145 prostate; 100% in the test with K-562 leukemia; 108% with MALME-3M melanoma; 101% in the test with MDA-MB-231 breast; 104% in the test on RXF 393 renal. Besides, the growth was 121% in the test on SF-268 CNS, 105% in the test on SF-295 CNS, 92.8% in the test with SF-539 CNS and 106% in the test on M14 melanoma.
